# Test results: PubChem BioAssay (NCATS)
# Inconclusive results are not listed. Active and inactive are the calls of the source. Calls come from the whole dose curve; as a rule, active = well fitted curve in the direction sought with a large enough effect; inconclusive = small, poorly fitted or top-dose-only effect, or another doubt; inactive = no such curve, though single readings can be large; an effect the other way counts as inactive or inconclusive.
# Experiment: qHTS assay for measurement of the activity of small molecule inhibitors on Zika virus induced Caspase-3 activity in human astrocytoma cells (AID 1224859);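 note: plate controls were ZIKV-infected untreated cells for no effect and uninfected cells for full effect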
# Details: SNB-19 ZIKV-induced caspase-3/7, luminescence, 6 h; series mostly up to 45.7 µM
# Outline: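 Luminescence read-out (Caspase-Glo 3/7, 30 min RT) of caspase activity in SNB-19 cells infected 6 h with ZIKV, 2 FFU/cell, after 1 h compound pretreatment; % inhibition from induction normalised to uninfected (0%) and infected (100%) wells.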
Compound,outcome,"activity change, negative = inhibition"
CCOc1ccc(C(=O)OCCN(CC)CC)cc1,inactive,–
CC(O)CCCCn1c(=O)c2c(ncn2C)n(C)c1=O (stereo unspecified),inactive,–
Cc1cccc(C)c1NC(=O)CC12CCCN1CCC2,inactive,–
O=C(c1ccccc1)C(O)c1ccccc1 (stereo unspecified),inactive,–
NS(=O)(=O)c1ccc(NC(=O)CCC(=O)O)cc1,inactive,–
CC[N+](CC)(CC(=O)Nc1c(C)cccc1C)Cc1ccccc1,inactive,–
C=CCOc1ccccc1OCC(O)CNC(C)C (stereo unspecified),inactive,–
C[N+]1(C)CCCC(OC(=O)C(O)(c2ccccc2)c2ccccc2)C1 (stereo unspecified),inactive,–
CCCCCCCCCCC(CO)CCCCCCCC (stereo unspecified),inactive,–
CC(=O)Nc1ccc(C(=O)O)cc1,inactive,–
COc1ccc(-c2cc(=O)c3c(O)cc(O[C@@H]4O[C@H](CO[C@@H]5O[C@@H](C)[C@H](O)[C@@H](O)[C@H]5O)[C@@H](O)[C@H](O)[C@H]4O)cc3o2)cc1O,inactive,–
Cc1c(I)c(=O)n(-c2ccccc2)n1C,inactive,–
OC[C@@H](O)[C@@H](O)[C@H](O)[C@H](O)CO,inactive,–
CC(C)(C)NCC(O)COc1cccc2c1CCC(=O)N2 (stereo unspecified),inactive,–
CN/C(=C\[N+](=O)[O-])NCCSCc1csc(CN(C)C)n1,inactive,–
CC(=O)NCc1c(I)c(NC(C)=O)c(I)c(C(=O)O)c1I,inactive,–
O=C(OOC(=O)c1ccccc1)c1ccccc1,inactive,–
O=C(O)CCCCC1CCSS1 (stereo unspecified),inactive,–
FC(F)(F)C(Cl)Br (stereo unspecified),inactive,–

Compound,outcome,"activity change, negative = inhibition"
C[C@@H]1O[C@@H](OC[C@H]2O[C@@H](Oc3c(-c4ccc(O)c(O)c4)oc4cc(O)cc(O)c4c3=O)[C@H](O)[C@@H](O)[C@@H]2O)[C@H](O)[C@H](O)[C@H]1O,inactive,–
CC(=O)Nc1cccc(O)c1,inactive,–
O=C1C(c2[nH]c3ccccc3c2O)=Nc2ccccc21,inactive,–
NCC1CCC(C(=O)Oc2ccc(CCC(=O)O)cc2)CC1 (stereo unspecified),inactive,–
CCCCCCCCCCCCCCCCCCO,inactive,–
CC(C)=CCC[C@@](C)(O)[C@H]1CC=C(C)CC1,inactive,–
COc1ccccc1OC(=O)Oc1ccccc1OC,inactive,–
N[C@@H](Cc1ccc(O)cc1)C(=O)O,–,-11% [at 9.06 µM] (inactive)
COC(=O)c1cccnc1,inactive,–
CC(CSC(=O)c1ccccc1)C(=O)N1C[C@@H](Sc2ccccc2)C[C@H]1C(=O)O (stereo partly specified),inactive,–
Cc1ccccc1N=Nc1ccc(N=Nc2c(O)ccc3ccccc23)c(C)c1,inactive,–
CN1C(C)(C)CCCC1(C)C,inactive,–
CN1CCCN=C1COC(=O)C(O)(c1ccccc1)C1CCCCC1 (stereo unspecified),inactive,–
Cc1ccsc1C(=CCCN1CCC[C@@H](C(=O)O)C1)c1sccc1C,inactive,–
CCc1nnc(NS(=O)(=O)c2ccc(N)cc2)s1,inactive,–
O=C(O)[C@@H]1[C@H]2C[C@H]3c4[nH]c5ccccc5c4CCN3C[C@@H]2CC[C@@H]1O,inactive,–
CCCCCCCC(=O)OCC(O)CO (stereo unspecified),inactive,–
O=C(O)c1ccc(OCCCOc2ccc(C(=O)O)cc2)cc1,inactive,–
NC(=O)NC1NC(=O)NC1=O (stereo unspecified),inactive,–

# Experiment: qHTS assay to identify small molecule inhibitors of chordoma cells - UCH-1 (AID 1259355); note: % is set by controls: 0 for no effect and ±100 for the full control effect; nearly all actives have a fitted effect of over 55% in size
# Details: UCH-1 chordoma viability, CellTiter-Glo, 48 h, combination, with auranofin plus four topoisomerase inhibitors; series mostly up to 46.1 µM
# Outline: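 Screening used approved and investigational drugs in 15-point titration against 800 seeded cells per well. A fixed combination of auranofin with camptothecin, doxorubicin, rubitecan and topotecan followed compound addition, and growth was scored by CellTiter-Glo after 48hr.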
row,Compound,outcome
1,CCOc1ccc(C(=O)OCCN(CC)CC)cc1,inactive
2,CC(O)CCCCn1c(=O)c2c(ncn2C)n(C)c1=O (stereo unspecified),inactive
3,Cc1cccc(C)c1NC(=O)CC12CCCN1CCC2,inactive
4,O=C(c1ccccc1)C(O)c1ccccc1 (stereo unspecified),inactive
5,NS(=O)(=O)c1ccc(NC(=O)CCC(=O)O)cc1,inactive
6,CC[N+](CC)(CC(=O)Nc1c(C)cccc1C)Cc1ccccc1,inactive
7,C=CCOc1ccccc1OCC(O)CNC(C)C (stereo unspecified),inactive
8,C[N+]1(C)CCCC(OC(=O)C(O)(c2ccccc2)c2ccccc2)C1 (stereo unspecified),inactive
9,CCCCCCCCCCC(CO)CCCCCCCC (stereo unspecified),inactive
10,CC(=O)Nc1ccc(C(=O)O)cc1,inactive
11,COc1ccc(-c2cc(=O)c3c(O)cc(O[C@@H]4O[C@H](CO[C@@H]5O[C@@H](C)[C@H](O)[C@@H](O)[C@H]5O)[C@@H](O)[C@H](O)[C@H]4O)cc3o2)cc1O,inactive
12,Cc1c(I)c(=O)n(-c2ccccc2)n1C,inactive
13,OC[C@@H](O)[C@@H](O)[C@H](O)[C@H](O)CO,inactive
14,CC(C)(C)NCC(O)COc1cccc2c1CCC(=O)N2 (stereo unspecified),inactive
15,CN/C(=C\[N+](=O)[O-])NCCSCc1csc(CN(C)C)n1,inactive
16,CC(=O)NCc1c(I)c(NC(C)=O)c(I)c(C(=O)O)c1I,inactive
17,O=C(OOC(=O)c1ccccc1)c1ccccc1,inactive
18,O=C(O)CCCCC1CCSS1 (stereo unspecified),inactive
19,FC(F)(F)C(Cl)Br (stereo unspecified),inactive

row,Compound,outcome
1,C[C@@H]1O[C@@H](OC[C@H]2O[C@@H](Oc3c(-c4ccc(O)c(O)c4)oc4cc(O)cc(O)c4c3=O)[C@H](O)[C@@H](O)[C@@H]2O)[C@H](O)[C@H](O)[C@H]1O,inactive
2,CC(=O)Nc1cccc(O)c1,inactive
3,O=C1C(c2[nH]c3ccccc3c2O)=Nc2ccccc21,inactive
4,NCC1CCC(C(=O)Oc2ccc(CCC(=O)O)cc2)CC1 (stereo unspecified),inactive
5,CCCCCCCCCCCCCCCCCCO,inactive
6,CC(C)=CCC[C@@](C)(O)[C@H]1CC=C(C)CC1,inactive
7,COc1ccccc1OC(=O)Oc1ccccc1OC,inactive
8,N[C@@H](Cc1ccc(O)cc1)C(=O)O,inactive
9,COC(=O)c1cccnc1,inactive
10,CC(CSC(=O)c1ccccc1)C(=O)N1C[C@@H](Sc2ccccc2)C[C@H]1C(=O)O (stereo partly specified),inactive
11,Cc1ccccc1N=Nc1ccc(N=Nc2c(O)ccc3ccccc23)c(C)c1,inactive
12,CN1C(C)(C)CCCC1(C)C,inactive
13,CN1CCCN=C1COC(=O)C(O)(c1ccccc1)C1CCCCC1 (stereo unspecified),inactive
14,Cc1ccsc1C(=CCCN1CCC[C@@H](C(=O)O)C1)c1sccc1C,inactive
15,CCc1nnc(NS(=O)(=O)c2ccc(N)cc2)s1,inactive
16,O=C(O)[C@@H]1[C@H]2C[C@H]3c4[nH]c5ccccc5c4CCN3C[C@@H]2CC[C@@H]1O,inactive
17,CCCCCCCC(=O)OCC(O)CO (stereo unspecified),inactive
18,O=C(O)c1ccc(OCCCOc2ccc(C(=O)O)cc2)cc1,inactive
19,NC(=O)NC1NC(=O)NC1=O (stereo unspecified),inactive
